# Bioassay records: PubChem BioAssay, The Scripps Research Institute Molecular Screening Center
# DAX1 inh-1: inhibitors of human orphan nuclear receptor DAX1 (NR0B1); P51843; HEK293 Gal4-DAX1 luciferase reporter, luminescence; inhibition, % at 6.75 µM; hit rate 0.99% among 340,000; AID 504766;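 active means inhibition above the mean over all tested compounds plus 3 SD, cut at about 4.2% in these data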;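 further: 0% = DAX1-transfected cells with DMSO and 100% = empty-vector control cells with DMSO; inhibition shows as a rise in luminescence from relieved DAX1 repression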
# hcDAF-12 act: activates DAF-12 receptor from parasite H. contortus; HEK293 hcDAF-12 lit1-tk-luc reporter, luminescence; 0% DMSO, 100% Δ7-dafachronic acid; activation, % at 6.8 µM; hit rate 1.4% among 370,000; AID 652067;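 active means activation above the mean of all tested compounds plus 3 SD, cut at about 5.5% in these data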;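 further: 100% = response to 3 µM Δ7-dafachronic acid high control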
# hgDAF12 agonist: agonists of H. glycines DAF-12 nuclear receptor. HEK293 GAL4-hgDAF12 UAS-luciferase reporter, agonist luminescence; normalized to butyrate control. activation, % at 6.8 µM. hit rate 1.8% among 370,000;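 active means activation above a cutoff set at the mean of all screened compounds plus 3 SD, cut at about 10% in these data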;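 further: 0% = DMSO wells and 100% = sodium butyrate wells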
# ssDAF12 agonist: S. stercoralis DAF-12 activation, primary screen. AID 652126. HEK293 ssDAF-12/GRIP1 lit1-tk-luc reporter, luminescence; % of 3 µM dafachronic acid response. activation, % at 6.8 µM. hit rate 1% among 370,000;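 active means activation above the mean over all tested compounds plus 3 SD, cut at about 0.9% in these data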;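 further: 0% = DMSO-only wells and 100% = 3 µM delta7-dafachronic acid wells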
# DAX1 inh-2: inhibitors of DAX1 repression of SF-1 activated StAR promoter; hit rate 1.1% among 370,000; HEK293T StAR-luciferase reporter, SF-1/DAX-1 repression relief; AID 652010; inhibition, % at 6.8 µM;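 active means inhibition above the mean over all tested compounds plus 3 SD, cut at about 3.6% in these data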;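 further: 0% = DAX-1 cells with DMSO and 100% = cells lacking DAX-1 with DMSO; higher inhibition means more luminescence from relief of DAX-1 repression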
# AHR act: activators of human aryl hydrocarbon receptor. hit rate 2.5% among 320,000. AID 2796. P35869. AHR-responsive luciferase reporter cells, luminescence. activation, % at 5 µM; in the data active means activation above about 47%;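 further: 0% = vehicle wells and 100% = reference agonist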
# Target sequence (P35869 whole entry, looked up): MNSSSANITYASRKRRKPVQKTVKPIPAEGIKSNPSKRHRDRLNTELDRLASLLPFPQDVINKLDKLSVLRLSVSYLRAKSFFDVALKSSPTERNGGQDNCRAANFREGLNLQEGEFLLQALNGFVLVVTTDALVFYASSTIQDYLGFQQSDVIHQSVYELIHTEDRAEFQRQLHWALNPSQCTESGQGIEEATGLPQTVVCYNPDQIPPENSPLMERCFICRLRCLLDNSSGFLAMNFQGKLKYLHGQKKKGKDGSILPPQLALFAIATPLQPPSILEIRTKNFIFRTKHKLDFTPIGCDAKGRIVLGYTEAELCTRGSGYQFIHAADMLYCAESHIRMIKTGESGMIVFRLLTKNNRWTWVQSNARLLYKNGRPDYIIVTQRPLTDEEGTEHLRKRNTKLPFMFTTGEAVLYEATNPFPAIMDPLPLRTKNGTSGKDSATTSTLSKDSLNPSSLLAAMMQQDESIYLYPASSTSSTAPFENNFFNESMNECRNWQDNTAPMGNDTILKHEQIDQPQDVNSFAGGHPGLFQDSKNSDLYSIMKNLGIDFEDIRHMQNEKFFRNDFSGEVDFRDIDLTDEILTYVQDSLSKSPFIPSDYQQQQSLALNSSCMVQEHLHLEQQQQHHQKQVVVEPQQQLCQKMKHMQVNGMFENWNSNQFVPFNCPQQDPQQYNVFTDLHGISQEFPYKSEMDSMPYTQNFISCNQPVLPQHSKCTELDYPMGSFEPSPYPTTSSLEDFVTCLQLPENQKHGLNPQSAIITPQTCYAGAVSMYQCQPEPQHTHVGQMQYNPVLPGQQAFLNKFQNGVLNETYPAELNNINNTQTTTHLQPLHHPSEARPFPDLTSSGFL
# * hit, by the source's call; x = not tested or not shown. Most compounds without a hit are left out; they make up all but 5.7% or so of the library.
SMILES,DAX1 inh-1,hcDAF-12 act,hgDAF12 agonist,ssDAF12 agonist,DAX1 inh-2,AHR act
Cc1occc1C(=O)OCC(=O)Nc1ccc(F)cc1,1,4,11*,0,0,5
COc1ccc(NC(=S)NC(=O)c2ccc(Br)o2)cc1,1,1,11*,0,1,5
O=C(/C=C/c1ccc(Cl)c([N+](=O)[O-])c1)NCc1cccnc1,-1,-3,-1,-1,-1,60*
COCCNc1nc2cc(-c3ccccc3OC)sc2c(=O)n1C,x,-2,3,-1,1,x
COc1ccccc1NC(=O)c1cnc(SC)nc1,1,-1,4,0,0,15
O=[N+]([O-])c1ccccc1-c1ccc(C(=S)N2CCN(c3ccccc3)CC2)o1,-1,3,1,1.7*,0,20
O=C(COc1ccccc1)Nc1cc(Cl)ccc1Cl,4.6*,5.9*,7,0,1,2
N#Cc1ccc(NC(=O)c2nc(-c3ccccc3)n(-c3ccccc3)n2)cc1,0,-1,-1,-1,0,-2
CCCC[C@@H]1CNC(=S)N1CCc1cccc2ccccc12,-1,-1,1,-1,0,5
COc1ccc(C(=O)c2c[nH]c3ccccc23)cc1,2,4,11*,1,3,15
Cc1cc(NCCCN2CCOCC2)n2ncc(-c3ccccc3)c2n1,2,6.0*,11*,1.3*,3,38
CC(C)(C)NC(=O)COC(=O)c1snc(C(=O)NC2CCCCC2)c1N,-4,-4,-6,-2,-3,-1
Cc1ccc2c(c1)C(c1ccc(F)cc1)N(C(=O)c1ccc(S(=O)(=O)N(C)C)cc1)CC(=O)N2 (configuration not stated),3,-2,-3,-1,0,4
CCc1ccccc1NC(=O)C1CCCN1S(=O)(=O)c1ccc2c(c1)n(C)c(=O)c(=O)n2C (configuration not stated),1,2,-1,0,0,-2
COc1ccc(C(=O)NCC(=O)N/N=C/c2ccc(C)o2)cc1OC,1,-1,-1,0,-1,16
CCn1nnnc1SCC(=O)Nc1ccc(F)cc1,0,-1,0,-1,1,3
CC1CC(C)CN(C(=O)CCNC(=O)Cn2ccc3ccccc3c2=O)C1 (configuration not stated),2,1,-1,-1,0,1
Cc1cc(C(=O)C(=O)N(C)C)c(C)n1-c1ccc(Cl)c(Cl)c1,-1,-2,-4,-1,-1,-4
COc1nc(Nc2ccc(C(C)C)cc2)nc(OC)n1,-1,2,3,-1,1,38
CN(C)c1cc[n+](CC(=O)N2c3ccccc3Sc3ccccc32)cc1,-1,-2,-1,-1,0,2
Cc1cc(C)n(CC(=O)NNC(=O)c2cccc(C(F)(F)F)c2)n1,0,0,0,-1,0,2
Cc1ccc(S(=O)(=O)NCC(c2ccco2)N2CCc3ccccc3C2)cc1 (configuration not stated),-1,-1,2,-1,0,7
Cc1sc2nc(-c3cccnc3)[nH]c(=O)c2c1-c1ccccc1,0,-1,4,-2,0,63*
CCc1ccc(/C=N/NC(=O)c2ccccn2)cc1,0,6,11*,0,2,4
CCN1CCn2c3c(c4cc(Br)ccc42)CCCC31 (configuration not stated),1,-1,1,-1,0,49*
SMILES,DAX1 inh-1,hcDAF-12 act,hgDAF12 agonist,ssDAF12 agonist,DAX1 inh-2,AHR act
Cn1c(=S)n(/N=C/c2ccc3c(c2)OCO3)c2ccccc21,0,1,0,-1,-1,58*
Cc1nnc(NC(=O)c2ccc3ccccc3c2)o1,-1,2,3,-1,-1,7
COc1ccc(CC(=O)NCC(=O)N/N=C/c2ccc(C)o2)cc1,0,0,-1,0,0,21
CCOC(=O)N/N=C/c1c[nH]c2ccccc12,4,6.2*,6,0,-1,21
CCn1cc(Br)c(C(=O)Nc2nccs2)n1,0,6.0*,11*,0,0,57*
C/C(=N\NC(=S)NC(C)C)c1cccc([N+](=O)[O-])c1,1,-2,3,-2,-1,1
CC(C)c1ccc(NC(=O)NC2CC3CCC(C2)N3Cc2cccs2)cc1 (configuration not stated),-1,-2,-2,-1,-1,0
O=C(N/N=C1/CC2C=CCC12)c1ccco1 (configuration not stated),3,3,11*,1.0*,2,7
CC(C)NC(=O)NC(=O)COC(=O)CCCSc1nc2ccccc2s1,7.4*,0,-1,0,0,2
Oc1ccc(-c2csc(Nc3ccccn3)n2)cc1,4.7*,5,11*,0,1,27
CC(C)(C)OC(=O)N1CCNc2ccccc2C1,-2,1,-1,-1,0,0
C=CCn1c(=N)n(CC(=O)c2ccc(Br)s2)c2ccccc21,3,-1,-4,-2,1,80*
CN(c1ccccc1)c1nc(N)c([N+](=O)[O-])c(Nc2cccc(F)c2)n1,0,-2,2,-1,0,7
CC(=O)C[C@@H](O)CC(=O)[C@H]1OC(=O)[C@H](C)C/C=C\Cc2ccccc21,-1,-1,-1,-1,2,0
O=C(CC(=O)c1ccccc1O)c1ccc(F)cc1,0,2,11*,0,2,27
CCOC(=O)c1c(C)[nH]c(C)c1C(=O)CSc1ncccn1,-1,x,x,x,x,78*
COc1ccc(OC)c2sc(NC(=O)c3ccc(S(=O)(=O)N(C)C)cc3)nc12,0,1,-4,-2,-1,69*
CCC[C@H]1CN(c2ccccc2)C(=O)[C@@H]1CC(=O)Nc1ccc(Br)cc1,7.8*,1,4,0,1,x
CSc1nc2[nH]c3c(c2c2ncnn12)CCCC3,-1,-1,-2,-1,-1,47*
CC(=O)Nc1ccccc1,1,0,0,-1,0,-1
Cc1ccc(C2(C)NC(=O)N(CC(=O)Nc3cc(S(=O)(=O)N4CCOCC4)ccc3C)C2=O)cc1 (configuration not stated),0,-3,-1,-1,0,4
Cn1nc(C(C)(C)C)cc1C(=O)N1CCCCC1c1cc(C(=O)Nc2cccc(C#N)c2)no1 (configuration not stated),x,-2,3,-1,-1,x
Cc1cc(Br)c2c(c1)/C(=C/C(=O)c1cccs1)C(=O)N2,0,2,1,-1,0,21
Clc1ccc(-n2nnnc2CN2CCOCC2)cc1,6.0*,0,-1,-1,-1,-1
